From PubChem BioAssay (NCI) come the findings set out here.

Each structure is given as a SMILES string. Compounds without any hit were thinned out: in the full panel of roughly 83,000, 20% have a hit.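 Method: cells in 96-well plates; compound added at one concentration; 48 h incubation; percent growth measured; values under 10 scored active.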 Values without a mark were called inactive. Activity calls are given as the source filed them.

Among the test systems are HCT-15 colon; HT29 colon; SNB-75 CNS; SNB-19 CNS; U251 CNS; PC-3 prostate; SK-MEL-5 melanoma; UACC-62 melanoma; LOX IMVI melanoma; SK-MEL-28 melanoma.
Common to all, as to test: NCI-60 one-dose screen, 48 h (100 = growth as untreated, 0 = no growth, -100 = all killed)
Conditions in all cases: 10 µM unless noted

Regarding `CN(CCNc1ccc(C(=N)N)cc1)c1ccc(C(=N)N)cc1`, the growth was 84.5% with HCT-15 colon; 101% in the test with HT29 colon; 96.8% in the test with SNB-75 CNS; 104% in the test on SNB-19 CNS; 81.2% in the test on U251 CNS; 82.2% with PC-3 prostate. The growth in the test on SK-MEL-5 melanoma was 67%; in the test with UACC-62 melanoma, 72.6%; in the test on LOX IMVI melanoma, 82.4%; in the test on SK-MEL-28 melanoma, 94.8%.

`Cc1nc2sc(C(=O)Nc3ccccc3)c(N)c2cc1C(O)c1ccccc1` (stereo not given): the growth is 9.11% (active) with HCT-15 colon; 11.9% with HT29 colon; 36.9% in the test on SNB-75 CNS; 23.5% in the test with SNB-19 CNS; 16.9% in the test with U251 CNS; 21.6% in the test with PC-3 prostate. Further, the growth is 4.19% (active) in the test on SK-MEL-5 melanoma, 34.6% in the test with UACC-62 melanoma, 26.9% in the test with LOX IMVI melanoma and 65.7% in the test with SK-MEL-28 melanoma.

Regarding `N#C/C(=N\Nc1ccccc1)C(=O)Nc1cc(-c2ccccc2)nn1-c1ccccc1`, the growth in the test with HCT-15 colon was 13.1%; with HT29 colon it was 31.5%; in the test with SNB-75 CNS, 68.2%; in the test on SNB-19 CNS, 14.6%; with U251 CNS it was 8.34% (active); in the test on PC-3 prostate it was 10%. In addition, the growth was -27.5% (active) in the test with SK-MEL-5 melanoma, 14.2% in the test on UACC-62 melanoma, 52.9% with LOX IMVI melanoma and 44.9% in the test with SK-MEL-28 melanoma.

Consider `COc1cccc(-c2nn(-c3ccccc3)cc2-c2ccnc(-c3cccnc3)c2)c1`, for which the growth was 89.6% with HCT-15 colon; 96.7% with HT29 colon; 93% with SNB-75 CNS; 97.6% in the test on SNB-19 CNS; 104% in the test with U251 CNS; 70.6% in the test with PC-3 prostate. In addition, the growth in the test with SK-MEL-5 melanoma is 81.2%; with UACC-62 melanoma, 86.6%; in the test on LOX IMVI melanoma, 87.4%; in the test with SK-MEL-28 melanoma it was 100%.

On to `N#Cc1nn(-c2ccccn2)c(N)c1C#N`, for which the growth was 102% in the test with HCT-15 colon; 86.4% in the test on HT29 colon; 87.3% with SNB-75 CNS; 101% with SNB-19 CNS; 103% in the test on U251 CNS; 95.4% with PC-3 prostate. Besides, the growth with SK-MEL-5 melanoma was 104%; in the test with UACC-62 melanoma, 99.1%; in the test on LOX IMVI melanoma, 101%; with SK-MEL-28 melanoma, 105%.

For the compound `COC(=O)[C@H](C)NC(=O)c1ccc(NC(=O)c2[nH]c(C)c(Cl)c2Cl)c(OCCN)c1`, the growth is 99.9% in the test with HCT-15 colon; 109% in the test with HT29 colon; 98.6% in the test on SNB-75 CNS; 101% with SNB-19 CNS; 110% in the test with U251 CNS; 98.5% in the test with PC-3 prostate. Also, the growth in the test with SK-MEL-5 melanoma is 99.2%; with UACC-62 melanoma it was 103%; in the test on LOX IMVI melanoma, 96.2%; in the test with SK-MEL-28 melanoma it was 110%.

Take `CS(=O)(=O)Nc1cc(-c2ccc3ncnc(Nc4cccc(Cl)c4)c3c2)cnc1Cl`: the growth in the test on HCT-15 colon is 4.71% (active); in the test on HT29 colon it was 2.65% (active); with SNB-75 CNS, -10.4% (active); with SNB-19 CNS it was 18%; in the test on U251 CNS, -2.63% (active); with PC-3 prostate, -2.27% (active). The growth in the test on SK-MEL-5 melanoma is -95.6% (active); in the test on UACC-62 melanoma, -23.6% (active); with LOX IMVI melanoma, -35.5% (active); with SK-MEL-28 melanoma, 5.51% (active).

Regarding `CC(CN)[C@@H]1CC[C@]2(CO)CC[C@]3(C)[C@H](CC[C@@H]4[C@@]5(C)CCC(NCCO)C(C)(C)[C@@H]5CC[C@]43C)[C@@H]12` (stereo not given in full), the growth with HCT-15 colon is 38.4%; in the test with HT29 colon it was 1.25% (active); with SNB-75 CNS, 59.5%; in the test with SNB-19 CNS it was 78.5%; in the test on U251 CNS, 18.4%; in the test with PC-3 prostate, 69.4%. In addition, the growth was 32.9% with SK-MEL-5 melanoma, 91.9% with UACC-62 melanoma, -64.4% (active) in the test with LOX IMVI melanoma and -5.2% (active) in the test on SK-MEL-28 melanoma.

Turning to `O=C1c2cccnc2C(=O)c2c1c(C(=O)OCCCN1CCOCC1)c1ccccn21`, the growth with HCT-15 colon was -42.2% (active); in the test with HT29 colon it was -67.8% (active); in the test on SNB-75 CNS, -81.3% (active); in the test with SNB-19 CNS, 9.22% (active); with U251 CNS, -70.7% (active); with PC-3 prostate, -0.15% (active). The growth in the test on SK-MEL-5 melanoma was -94.9% (active); in the test on UACC-62 melanoma it was -40.7% (active); with LOX IMVI melanoma it was -29.1% (active); with SK-MEL-28 melanoma, 37.7%.

For `CN1CCN(CCCNC(=O)c2c3c(n4ccccc24)C(=O)c2ncccc2C3=O)CC1`, the growth was 4.07% (active) in the test on HCT-15 colon; 0.534% (active) in the test on HT29 colon; -4.64% (active) in the test on SNB-75 CNS; -4.84% (active) in the test with SNB-19 CNS; -15.7% (active) in the test with U251 CNS; -1.89% (active) in the test on PC-3 prostate. Also, the growth in the test on SK-MEL-5 melanoma was -96% (active); in the test with UACC-62 melanoma it was -23.7% (active); with LOX IMVI melanoma, -31.7% (active); in the test on SK-MEL-28 melanoma, 61.5%.

On to `CCOC(=O)c1c2c(n3ccc(NC(=O)CCN4CCCC4)cc13)C(=O)c1ncccc1C2=O`, for which the growth with HCT-15 colon is -78.1% (active); in the test on HT29 colon it was -52.8% (active); in the test with SNB-75 CNS it was -97.5% (active); with SNB-19 CNS, -55.4% (active); in the test with U251 CNS it was -88.5% (active); in the test on PC-3 prostate, -11.7% (active). Also, the growth was 68.6% in the test with SK-MEL-5 melanoma, -12.4% (active) with UACC-62 melanoma, -73% (active) in the test with LOX IMVI melanoma and 96.4% in the test with SK-MEL-28 melanoma.

In the case of `COc1nc2ccccc2cc1/C=[N+](\[O-])c1ccccc1`, the growth is 19% in the test on HCT-15 colon; 70% in the test with HT29 colon; 73% in the test on SNB-75 CNS; 81.8% in the test on SNB-19 CNS; 56% in the test on U251 CNS; 60.3% in the test on PC-3 prostate. In addition, the growth with SK-MEL-5 melanoma was 73.4%; in the test with UACC-62 melanoma, 62.8%; in the test on LOX IMVI melanoma it was 40.1%; in the test on SK-MEL-28 melanoma it was 101%.

Turning to `COC(=O)c1cc(-c2cc(OC)c(OC)c(OC)c2)[nH]c1N/N=C/c1c(Cl)cccc1Cl`, the growth with HCT-15 colon is 60%; in the test on HT29 colon, 32.4%; with SNB-75 CNS, 3.41% (active); with SNB-19 CNS, 28.5%; with U251 CNS it was 14.1%; in the test with PC-3 prostate, 12%. In addition, the growth was 58.7% in the test with SK-MEL-5 melanoma, 34.8% with UACC-62 melanoma, 19.2% in the test with LOX IMVI melanoma and 30.1% with SK-MEL-28 melanoma.
